Laboratory results reported in PubChem BioAssay AID743289 (Broad Institute, 2014).
Some of the results follow.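 The calls were made as follows: active = compounds lowering fluorescence whose fitted half-maximal concentration is no more than twice their top tested dose; inconclusive = flat fit with 30 to 70% inhibition, or poor fit; inactive = the rest.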

These molecules were tested against Caspase-1 (Homo sapiens) (UniProt P29466) (assay: caspase-1 enzyme inhibition, selectivity check – biochemical, Z-YVAD-R110 fluorescence, cherry-pick, set 2, selectivity assay for caspase-6 inhibitor project, dose response (AID 743289)). Details: purified caspase-1, Z-YVAD-R110 cleavage fluorescence; series mostly up to 35 µM; activity change, negative = inhibition: at the top concentration.
Sequence of Caspase-1 (Homo sapiens) (P29466 whole entry, looked up): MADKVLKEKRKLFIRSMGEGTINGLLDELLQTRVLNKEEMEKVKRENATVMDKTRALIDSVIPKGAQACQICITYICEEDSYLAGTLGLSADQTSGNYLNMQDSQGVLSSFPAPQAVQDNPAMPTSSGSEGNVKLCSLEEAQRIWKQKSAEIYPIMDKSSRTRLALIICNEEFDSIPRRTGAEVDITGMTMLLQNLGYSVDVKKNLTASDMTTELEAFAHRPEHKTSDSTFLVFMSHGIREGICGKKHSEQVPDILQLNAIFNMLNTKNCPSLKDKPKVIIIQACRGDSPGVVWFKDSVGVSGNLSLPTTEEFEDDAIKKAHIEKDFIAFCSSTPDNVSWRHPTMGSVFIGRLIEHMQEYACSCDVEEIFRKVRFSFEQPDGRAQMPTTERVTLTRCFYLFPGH

Activity change, negative = inhibition, inactive:
COc1cc(NC(=O)COC(=O)c2ccc([N+](=O)[O-])s2)cc(OC)c1OC -2.52%
CCN(CC)CCCC(C)n1c2nc(=O)[nH]c(=O)c-2nc2cc(Cl)ccc21 (stereo not given) -0.661%
O=c1ccc2c(-c3ccccc3S(=O)(=O)O)c3ccc(O)c(O)c3oc-2c1O -6.4%
CNS(=O)(=O)c1cccc(C(=O)OCC(=O)N2c3ccccc3NC(=O)C2(C)C)c1 -1%
Cc1c(CCC(=O)O)c(=O)oc2c(C)c(OCc3ccccc3Cl)ccc12 20.6%
